# A selection: hits, their analogues and other compounds. The true share with any hit is near 2.9%.
# DAGLB inhibitor – diacylglycerol lipase beta (human) inhibition; Q8NCG7; HEK293T DAGLB membrane lysate, EnzChek fluorogenic substrate; inhibition, % at 5.17 µM; 340,000 compounds, 0.059% hits; AID 504411; in the data active = inhibition above about 34%;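 also: 0% = enzyme with vehicle and 100% = wells lacking enzyme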
# Rtt109 HAT inh – inhibitors of Candida albicans Rtt109/Vps75 histone acetyltransferase. purified Rtt109/Vps75, ThioGlo CoA-SH fluorescence, 4 h. inhibition, % at 34.9 µM. 330,000 compounds, 0.16% hits. AID 540336;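 active = inhibition of at least 50% in every replicate; inconclusive = best replicate reaches 50% inhibition but some replicates fall short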
# sPLA2-III inh – Blocks human group III sPLA2 activity | inhibition, % at 12.2 µM | 370,000 compounds, 0.56% hits | QFRET BODIPY PC-A2 liposome hydrolysis, fluorescence;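 active = inhibition above mean plus 3 SD of compounds lying within the high and low control bounds, cut at about 19% in these data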;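 also: 0% = median of test compound wells and 100% = no enzyme DMSO wells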
# H9c2 protect – protects H9c2 cardiomyocytes from peroxide injury; 360,000 compounds, 0.63% hits; protection from H2O2 cell death, % at 20 µM; H2O2 injury protection, ATPLite, 2 h;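 active = compounds giving at least 50% protection of heart cells from peroxide-induced death in the single-dose screen, raw or plate-pattern-corrected value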;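 also: 0% = DMSO wells with peroxide and 100% = DMSO wells without peroxide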
# Myeloid diff MLP – myeloid differentiation induction | calls only at 10 µM | AID 624256 | ER-HoxA9 myeloid progenitors, lysozyme-GFP differentiation, flow cytometry | 360,000 compounds, 1% hits;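 active = normalized GFP-positive differentiation at or above the plate's own cutoff, the solvent-only control mean plus 3 SD; inconclusive = no clear call, values can overlap the other calls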;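 also: cells exposed to compound for four days before flow analysis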
# ABHD5 PLIN5 PPI – blocks binding of human ABHD5 to perilipin-5. Q00G26+Q8WTS1. Split G. princeps luciferase complementation, luminescence, 4 h. inhibition, % at 4 µM. 360,000 compounds, 0.78% hits;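 active = inhibition above the mean inhibition across every tested compound plus 3 SD, cut at about 22% in these data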;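 also: 0% = DMSO only wells and the 100% control is not disclosed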
# Target sequence (Q00G26 whole entry, looked up): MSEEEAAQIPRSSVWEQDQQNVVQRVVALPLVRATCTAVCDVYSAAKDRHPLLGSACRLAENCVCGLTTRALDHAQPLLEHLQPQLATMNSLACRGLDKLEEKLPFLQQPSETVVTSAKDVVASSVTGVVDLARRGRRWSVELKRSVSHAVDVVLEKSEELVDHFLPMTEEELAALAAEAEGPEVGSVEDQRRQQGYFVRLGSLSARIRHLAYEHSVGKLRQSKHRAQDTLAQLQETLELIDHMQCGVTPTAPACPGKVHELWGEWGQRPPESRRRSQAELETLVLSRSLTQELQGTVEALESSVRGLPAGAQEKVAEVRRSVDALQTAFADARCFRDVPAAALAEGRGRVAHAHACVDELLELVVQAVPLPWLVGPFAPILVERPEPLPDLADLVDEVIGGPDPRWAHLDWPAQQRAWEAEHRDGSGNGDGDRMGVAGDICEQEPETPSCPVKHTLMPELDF
# Target sequence (Q8WTS1 whole entry, looked up): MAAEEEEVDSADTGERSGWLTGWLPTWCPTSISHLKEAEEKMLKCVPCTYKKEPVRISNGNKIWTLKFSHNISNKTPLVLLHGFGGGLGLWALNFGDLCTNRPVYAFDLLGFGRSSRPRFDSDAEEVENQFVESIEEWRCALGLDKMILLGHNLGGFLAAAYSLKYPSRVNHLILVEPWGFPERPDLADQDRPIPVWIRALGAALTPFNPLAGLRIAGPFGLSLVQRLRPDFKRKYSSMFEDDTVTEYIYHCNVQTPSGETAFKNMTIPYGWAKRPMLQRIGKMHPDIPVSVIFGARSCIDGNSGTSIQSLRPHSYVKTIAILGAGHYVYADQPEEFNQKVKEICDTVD
# DAGLB inh conf – DAGLB (human) inhibition, confirmation screen | 190 compounds, 73% hits | shares compounds with DAGLB inhibitor | inhibition, % at 5.17 µM | AID 504445 | HEK293T DAGLB membrane lysate, EnzChek fluorogenic substrate;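 active = mean inhibition over triplicate wells above a set limit taken from the primary lipase screen, cut at about 34% in these data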;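 also: 0% = DAGLB with DMSO and 100% = wells lacking DAGLB enzyme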
# * hit, by the source's call; i = inactive; ? = inconclusive; · = not tested or not shown; + = active, no number.
SMILES,DAGLB inhibitor,Rtt109 HAT inh,sPLA2-III inh,H9c2 protect,Myeloid diff MLP,ABHD5 PLIN5 PPI,DAGLB inh conf
O=C1CCCc2cc3c(ccc4ccccc43)cc21,-13.8,-4.8,4.1,-17.0,i,-2.5,·
CCOC(=O)/C(C#N)=C/C=C1\C=Cc2ccccc2N1CC,36.8*,-5.4,16.1,20.3,+,3.3,46.0*
Cc1ccccc1NC1=CC(=O)CC(C)(C)C1,0.0,-3.0,2.4,-2.2,i,0.6,·
Nc1c(S(=O)(=O)O)cc(NC(=O)c2ccccc2)c2c1C(=O)c1ccccc1C2=O,60.9*,7.0,·,-9.0,i,-11.2,71.7*
Cc1ccc(OCC(=O)Nc2ccccc2C(N)=O)cc1,-3.7,-4.4,8.9,-11.9,i,2.3,·
O=[N+]([O-])c1ccc(N2CCN(c3ccccc3)CC2)cc1,34.2*,-0.2,4.2,3.8,i,8.4,82.3*
O=C(O)c1ccccc1NS(=O)(=O)c1ccc(N/N=C/c2ccc(O)c(O)c2)c([N+](=O)[O-])c1,52.4*,-0.5,-42.3,8.9,i,17.3,59.0*
C[C@H]1[C@@H](OC(=O)NCc2cccnc2)CC[C@@]23CCCN2C(=O)CCC[C@@H]13,·,·,4.5,·,·,·,·
O=S(=O)(c1ccc(Br)cc1F)N1CC[C@H](O)C1,-1.8,-5.0,5.4,9.8,i,-4.2,·
COc1cc(/C=C2\SC(=O)N(c3ccccc3Cl)C2=O)cc([N+](=O)[O-])c1O,41.9*,12.1,-1.9,-19.2,i,7.9,37.5*
CCOC(=O)N1CCN(S(=O)(=O)c2ccc(F)c(C(=O)Nc3ccc(C)c(Cl)c3)c2)CC1,-1.0,-3.1,-37.6,-12.0,i,7.0,·
COc1cc(/C=C2/C(=O)NN(c3ccc(Cl)c(Cl)c3)C2=O)cc([N+](=O)[O-])c1O,38.0*,2.0,-10.3,8.0,i,-0.7,49.9*
Nc1cccc2c1C(=O)c1ccc(Cl)cc1C2=O,37.9*,3.9,16.5,-2.3,i,2.9,40.2*
O=C1C(=C(c2ccccc2)c2ccccc2)Nc2ccccc21,39.9*,2.3,-9.6,-4.9,·,4.2,38.2*
NS(=O)(=O)c1ccc(N=Nc2c(O)ccc3ccccc23)cc1,36.8*,3.7,4.3,-2.9,?,2.5,47.4*
COc1ccc(-c2csc3nc(-c4ccc(C)cc4)oc(=O)c23)cc1OC,2.2,5.4,0.3,-4.2,i,-4.0,·
Nc1nc(-c2ccccc2)c(N=Nc2cccc3ccccc23)s1,61.0*,-3.8,11.4,-6.1,i,22.8*,65.9*
COC(=O)C1=C(C(=O)OC)SC(=C2C(=S)C(C)(C)N(C(=O)C3CC3)c3ccccc32)S1,41.4*,-2.8,3.8,-9.0,i,-2.6,47.1*
CC1(C)Cc2cccc(C(=O)NCc3ccco3)c2O1,·,·,-1.5,4.2,i,4.8,·
CC(C1SC(=S)NC1=O)C1SC(=S)NC1=O (centres undefined),43.9*,·,4.3,-0.2,i,-35.5,37.5*
COc1ccc(OCC(O)Cn2c(N)nc3c2c(=O)[nH]c(=O)n3C)cc1 (centres undefined),0.5,-4.1,11.4,25.8,i,-8.1,·
O=c1[nH]nc(SCc2nnc(-c3cccc(Cl)c3)o2)n1C1CCCCC1,0.2,1.5,-4.3,-23.6,i,-2.5,·
CN(C)c1ccc(C=Cc2nccc3ccccc23)cc1,·,·,-79.8,-17.0,?,9.4,·
COC(=O)CCCc1nc2ccccc2s1,-2.2,-1.4,0.7,-0.9,i,3.1,·
CNc1ccc(N=Nc2cccc3ncccc23)cc1,34.4*,-1.8,17.8,-16.2,i,8.3,56.1*
SMILES,DAGLB inhibitor,Rtt109 HAT inh,sPLA2-III inh,H9c2 protect,Myeloid diff MLP,ABHD5 PLIN5 PPI,DAGLB inh conf
COc1ccc(C2CC(c3ccc(C)cc3)=NN2C(=O)CCC(=O)O)cc1OC (centres undefined),1.0,1.1,-3.2,-0.4,i,2.1,·
O=C(C1CCC(=O)N(C2CCCC2)C1)N1CCN(c2ccc(Cl)cc2)CC1 (centres undefined),-0.2,-1.2,3.8,-0.3,i,-8.3,·
COc1cccc(CC(=O)NCC2(N3CCCCC3)CCCCC2)c1,-0.6,-13.3,1.7,7.5,i,4.5,·
Cc1ccc2cc(C3C(C#N)=C(N)Oc4c3ccc3cccnc43)c(=O)[nH]c2c1 (centres undefined),36.0*,-1.6,·,69.7*,?,7.9,3.5
CCOCCCn1c(C)nc2c(c1=O)c1nc3ccccc3nc1n2CCC1=CCCCC1,-1.2,-22.7,2.6,-11.0,i,-0.4,·
COc1ccc(-c2csc3nc(-c4ccccc4OC)oc(=O)c23)cc1,42.6*,·,1.9,6.2,i,-2.3,40.7*
Cc1ccc(N(CN2CCCC2=O)C(=O)c2ccccc2)cc1,-2.0,-2.6,-5.6,12.7,i,-4.8,·
CCOc1ccccc1N1CCN(C2=C(NS(=O)(=O)c3cccs3)C(=O)c3ccccc3C2=O)CC1,43.7*,1.4,12.9,9.8,i,-6.0,39.4*
O=S(=O)(c1cccc(COc2ccc(Cl)cc2Cl)c1)N1CCOCC1,-7.2,31.4,-5.1,-8.3,i,-3.6,·
O=[N+]([O-])c1ccccc1N/N=C/c1c[nH]c2ccccc12,58.4*,-1.6,14.1,-0.4,i,11.4,60.5*
CC(=O)Nc1sc(N)nc1-c1ccccc1,2.3,-3.7,1.1,-8.8,i,-10.0,·
COc1ccc(Cc2nnc(SCC(=O)Nc3ccc(N4CCOCC4)cc3)n2C)cc1,-1.3,4.2,5.1,-5.2,i,-3.2,·
O=C1/C(=C/c2ccc(O)c(O)c2)SC(=S)N1Nc1ccccc1,40.0*,36.3,·,20.3,+,14.5,29.7
O=C(O)c1[nH]c2ccccc2c1C(c1cc(Cl)cc([N+](=O)[O-])c1O)c1c(C(=O)O)[nH]c2ccccc12,37.1*,0.6,-242.5,-1.3,i,-4.2,31.8
CC(C(=O)Nc1ccc(S(=O)(=O)N2CCCC2)cc1)N1CCN(c2ccccc2O)CC1 (centres undefined),-1.2,-1.9,-8.8,-4.2,i,-7.5,·
O=C(NNC(=S)Nc1ccc(F)c(Cl)c1)C1CC1,0.0,-5.2,8.8,12.7,i,2.2,·
Cc1cc(N=Nc2ccccc2C(=O)O)c(C)c(C)c1O,35.3*,37.5,-6.7,-11.6,i,7.6,48.3*
Cc1cc(NCCN(C)C)n2nc(-c3cccs3)cc2n1,0.6,-5.9,-2.1,14.0,i,3.4,·
Cc1ccc(-n2[nH]c(C)c(/C=N/Nc3ccc([N+](=O)[O-])cc3[N+](=O)[O-])c2=O)cc1C,38.9*,1.9,1.2,-28.4,i,-8.9,48.2*

# Assay outcomes (PubChem BioAssay)
